# PMC7862700, “An all-to-all approach to the identification of sequence-specific readers for epigenetic DNA modifications on cytosine”
# Experiments:
# Assay in all cases: DAPPL (digital affinity profiling via proximity ligation, sequencing); 10 mM Tris-HCl pH 7.5, 50 mM NaCl, 1 mM DTT, 4% glycerol, room temperature, 30 min; GST-TFs on glutathione beads, 16-mer random dsDNA library, 0.1% formaldehyde crosslink after washing; high values mean tight binding
# [1] = target: T1, FLI1 (Homo sapiens, UniProt Q01543 1-452); settings: protein: recombinant; tags: N-terminal GST; dsDNA, one strand shown
# T1 sequence: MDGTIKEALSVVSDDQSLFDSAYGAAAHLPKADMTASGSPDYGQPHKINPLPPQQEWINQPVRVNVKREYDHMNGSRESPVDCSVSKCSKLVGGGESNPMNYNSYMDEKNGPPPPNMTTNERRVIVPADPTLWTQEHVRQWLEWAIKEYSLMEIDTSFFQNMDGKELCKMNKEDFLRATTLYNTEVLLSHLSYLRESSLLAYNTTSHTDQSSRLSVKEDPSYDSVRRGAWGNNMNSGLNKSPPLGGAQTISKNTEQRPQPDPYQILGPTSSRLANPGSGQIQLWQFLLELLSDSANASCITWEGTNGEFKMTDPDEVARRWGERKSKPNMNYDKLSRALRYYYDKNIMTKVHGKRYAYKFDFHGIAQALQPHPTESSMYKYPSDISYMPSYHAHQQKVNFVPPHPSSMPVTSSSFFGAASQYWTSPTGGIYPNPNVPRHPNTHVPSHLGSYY
# Procedure, shortened: (§1)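 Pools of DNA-barcoded human transcription factors, expressed in yeast as GST fusions on glutathione beads and combined with a tag-only sample, were incubated with 200 nmole of a 16-mer random double-stranded DNA library. Incubation took 30 min at room temperature in Tris/NaCl/DTT/glycerol buffer and was followed by washing, 0.1% formaldehyde crosslinking, proximity ligation (BsaI/T4 ligase, 1 h, 37 °C), PCR amplification and sequencing on an Illumina NextSeq500. Binding signal is the ratio of a hexamer's read frequency for a factor to its frequency for the tag-only sample.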
# [2] = target: T2, ELK1 (Homo sapiens, UniProt P19419 1-428); settings: protein: recombinant; tags: N-terminal GST; dsDNA, one strand shown
# T2 sequence: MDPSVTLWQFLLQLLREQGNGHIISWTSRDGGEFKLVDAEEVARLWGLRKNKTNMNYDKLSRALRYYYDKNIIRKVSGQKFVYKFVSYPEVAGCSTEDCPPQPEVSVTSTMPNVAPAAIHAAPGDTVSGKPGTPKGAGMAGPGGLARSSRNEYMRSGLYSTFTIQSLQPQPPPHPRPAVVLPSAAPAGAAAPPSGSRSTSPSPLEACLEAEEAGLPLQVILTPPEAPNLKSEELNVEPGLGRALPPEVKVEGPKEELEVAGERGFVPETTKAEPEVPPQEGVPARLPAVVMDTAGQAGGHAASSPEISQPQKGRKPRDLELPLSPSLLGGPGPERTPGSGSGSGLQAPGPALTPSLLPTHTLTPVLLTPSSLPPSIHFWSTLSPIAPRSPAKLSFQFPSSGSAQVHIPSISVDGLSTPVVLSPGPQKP
# Procedure, shortened: as §1
# [3] = target: T3, GABPA (Homo sapiens, UniProt Q06546 1-454); settings: protein: recombinant; tags: N-terminal GST; dsDNA, one strand shown
# T3 sequence: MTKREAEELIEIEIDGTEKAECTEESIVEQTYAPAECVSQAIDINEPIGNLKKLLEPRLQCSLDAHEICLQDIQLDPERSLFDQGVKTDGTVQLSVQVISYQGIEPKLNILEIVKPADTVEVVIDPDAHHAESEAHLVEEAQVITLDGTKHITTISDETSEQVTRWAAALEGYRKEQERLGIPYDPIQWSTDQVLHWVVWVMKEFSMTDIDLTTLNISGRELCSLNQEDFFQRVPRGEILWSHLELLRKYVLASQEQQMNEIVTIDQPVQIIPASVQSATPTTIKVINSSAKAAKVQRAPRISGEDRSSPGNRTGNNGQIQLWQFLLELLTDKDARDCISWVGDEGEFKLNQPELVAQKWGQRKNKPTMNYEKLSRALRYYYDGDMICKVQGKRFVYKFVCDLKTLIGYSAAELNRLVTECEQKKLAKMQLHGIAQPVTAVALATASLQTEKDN
# Procedure, shortened: as §1
# [4] = target: T4, ERG (Homo sapiens, UniProt P11308 1-479); settings: protein: recombinant; tags: N-terminal GST; dsDNA, one strand shown
# T4 sequence: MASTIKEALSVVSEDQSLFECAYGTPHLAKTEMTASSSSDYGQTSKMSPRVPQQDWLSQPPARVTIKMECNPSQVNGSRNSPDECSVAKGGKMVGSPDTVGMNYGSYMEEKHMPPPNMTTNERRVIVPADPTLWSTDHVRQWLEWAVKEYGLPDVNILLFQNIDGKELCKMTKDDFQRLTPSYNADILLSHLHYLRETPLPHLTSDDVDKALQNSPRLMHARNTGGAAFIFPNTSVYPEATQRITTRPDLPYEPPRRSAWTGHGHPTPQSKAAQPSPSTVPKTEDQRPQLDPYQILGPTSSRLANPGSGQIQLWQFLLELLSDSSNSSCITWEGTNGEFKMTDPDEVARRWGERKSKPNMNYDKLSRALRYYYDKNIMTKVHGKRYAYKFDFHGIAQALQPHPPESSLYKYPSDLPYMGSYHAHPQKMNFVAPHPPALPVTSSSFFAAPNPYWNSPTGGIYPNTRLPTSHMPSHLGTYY
# Procedure, shortened: as §1
# [5] = target: ELF1 (Homo sapiens, UniProt P32519 1-619); settings: protein: recombinant; tags: N-terminal GST; dsDNA, one strand shown
# Procedure, shortened: as §1
# [6] = target: T5, EHF (Homo sapiens, UniProt Q9NZC4 1-300); settings: protein: recombinant; tags: N-terminal GST; dsDNA, one strand shown
# T5 sequence: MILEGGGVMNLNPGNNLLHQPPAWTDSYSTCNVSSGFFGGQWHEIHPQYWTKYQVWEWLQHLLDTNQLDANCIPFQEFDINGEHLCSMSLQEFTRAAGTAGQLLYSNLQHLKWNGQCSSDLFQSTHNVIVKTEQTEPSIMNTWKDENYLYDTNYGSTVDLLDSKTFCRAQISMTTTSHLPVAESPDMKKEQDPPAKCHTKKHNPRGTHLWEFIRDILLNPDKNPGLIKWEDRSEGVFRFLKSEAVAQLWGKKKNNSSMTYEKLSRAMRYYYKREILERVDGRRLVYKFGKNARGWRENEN
# Procedure, shortened: as §1
# [7] = target: SPI1 (Homo sapiens, UniProt P17947 1-270); settings: protein: recombinant; tags: N-terminal GST; dsDNA, one strand shown
# Procedure, shortened: as §1
# [8] = target: SPIB (Homo sapiens, UniProt Q01892 1-262); settings: protein: recombinant; tags: N-terminal GST; dsDNA, one strand shown
# Procedure, shortened: as §1
# [9] = target: T6, ELK3 (Homo sapiens, UniProt P41970 1-407); settings: protein: recombinant; tags: N-terminal GST; dsDNA, one strand shown
# T6 sequence: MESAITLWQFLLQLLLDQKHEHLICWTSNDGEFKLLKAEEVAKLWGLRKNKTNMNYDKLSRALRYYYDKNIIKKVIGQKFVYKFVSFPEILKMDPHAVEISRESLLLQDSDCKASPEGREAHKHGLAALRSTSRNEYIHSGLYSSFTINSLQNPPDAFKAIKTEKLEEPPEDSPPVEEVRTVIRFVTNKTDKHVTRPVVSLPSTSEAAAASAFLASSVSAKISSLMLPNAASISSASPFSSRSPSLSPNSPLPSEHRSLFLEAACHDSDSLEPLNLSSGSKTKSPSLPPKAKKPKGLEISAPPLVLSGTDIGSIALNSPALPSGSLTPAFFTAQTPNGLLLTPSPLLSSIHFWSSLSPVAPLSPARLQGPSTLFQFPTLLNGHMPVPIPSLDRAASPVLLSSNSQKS
# Procedure, shortened: as §1
# [10] = target: T7, FEV (Homo sapiens, UniProt Q99581 1-238); settings: protein: recombinant; tags: N-terminal GST; dsDNA, one strand shown
# T7 sequence: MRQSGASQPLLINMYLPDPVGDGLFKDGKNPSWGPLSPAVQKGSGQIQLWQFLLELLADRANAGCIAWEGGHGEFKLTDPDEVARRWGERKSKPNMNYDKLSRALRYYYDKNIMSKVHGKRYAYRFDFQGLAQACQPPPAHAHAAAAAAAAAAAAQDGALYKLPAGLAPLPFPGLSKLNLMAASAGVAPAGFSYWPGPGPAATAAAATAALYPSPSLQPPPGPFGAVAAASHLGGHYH
# Procedure, shortened: as §1
# [11] = target: ETV5 (Homo sapiens, UniProt P41161 1-510); settings: protein: recombinant; tags: N-terminal GST; dsDNA, one strand shown
# Procedure, shortened: as §1
# [12] = target: HSF1 (Homo sapiens, UniProt Q00613 1-529); settings: protein: recombinant; tags: N-terminal GST; chain copies: 3; dsDNA, one strand shown
# Procedure, shortened: as §1
# [13] = target: T8, SPIC (Homo sapiens, UniProt Q8N5J4 1-248); settings: protein: recombinant; tags: N-terminal GST; dsDNA, one strand shown
# T8 sequence: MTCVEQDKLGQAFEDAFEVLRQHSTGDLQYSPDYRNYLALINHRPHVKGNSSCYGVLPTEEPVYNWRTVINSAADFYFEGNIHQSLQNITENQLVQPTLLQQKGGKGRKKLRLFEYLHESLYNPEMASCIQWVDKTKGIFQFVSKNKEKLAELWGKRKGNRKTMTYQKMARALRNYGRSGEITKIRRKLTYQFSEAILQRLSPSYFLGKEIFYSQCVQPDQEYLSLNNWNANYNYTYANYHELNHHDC
# Procedure, shortened: as §1
# [14] = target: ELF4 (Homo sapiens, UniProt Q99607 1-663); settings: protein: recombinant; tags: N-terminal GST; dsDNA, one strand shown
# Procedure, shortened: as §1
# [15] = target: T9, ELK4 (Homo sapiens, UniProt P28324-2 1-405); settings: protein: recombinant; tags: N-terminal GST; dsDNA, one strand shown
# T9 sequence: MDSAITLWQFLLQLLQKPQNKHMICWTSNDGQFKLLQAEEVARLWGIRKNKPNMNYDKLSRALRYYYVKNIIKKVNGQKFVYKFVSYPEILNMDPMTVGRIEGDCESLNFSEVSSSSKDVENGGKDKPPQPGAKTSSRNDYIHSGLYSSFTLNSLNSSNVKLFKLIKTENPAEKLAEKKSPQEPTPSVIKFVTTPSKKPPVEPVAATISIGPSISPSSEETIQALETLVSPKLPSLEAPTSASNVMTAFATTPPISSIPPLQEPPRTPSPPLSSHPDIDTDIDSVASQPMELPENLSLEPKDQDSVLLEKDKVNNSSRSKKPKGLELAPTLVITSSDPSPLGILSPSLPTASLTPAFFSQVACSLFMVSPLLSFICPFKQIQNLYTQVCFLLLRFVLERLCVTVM
# Procedure, shortened: as §1
# [16] = target: T10, ETV2 (Homo sapiens, UniProt O00321 1-342); settings: protein: recombinant; tags: N-terminal GST; dsDNA, one strand shown
# T10 sequence: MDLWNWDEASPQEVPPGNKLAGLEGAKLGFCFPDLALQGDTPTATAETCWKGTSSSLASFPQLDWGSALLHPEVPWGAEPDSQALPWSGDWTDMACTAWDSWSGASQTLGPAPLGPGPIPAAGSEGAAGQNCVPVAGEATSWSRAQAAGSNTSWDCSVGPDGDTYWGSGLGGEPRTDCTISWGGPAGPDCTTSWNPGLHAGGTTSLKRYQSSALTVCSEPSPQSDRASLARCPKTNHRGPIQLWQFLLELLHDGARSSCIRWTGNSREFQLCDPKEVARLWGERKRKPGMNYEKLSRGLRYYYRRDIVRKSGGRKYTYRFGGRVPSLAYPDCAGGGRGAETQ
# Procedure, shortened: as §1
# [17] = target: T11, ELF3 (Homo sapiens, UniProt P78545 1-371); settings: protein: recombinant; tags: N-terminal GST; dsDNA, one strand shown
# T11 sequence: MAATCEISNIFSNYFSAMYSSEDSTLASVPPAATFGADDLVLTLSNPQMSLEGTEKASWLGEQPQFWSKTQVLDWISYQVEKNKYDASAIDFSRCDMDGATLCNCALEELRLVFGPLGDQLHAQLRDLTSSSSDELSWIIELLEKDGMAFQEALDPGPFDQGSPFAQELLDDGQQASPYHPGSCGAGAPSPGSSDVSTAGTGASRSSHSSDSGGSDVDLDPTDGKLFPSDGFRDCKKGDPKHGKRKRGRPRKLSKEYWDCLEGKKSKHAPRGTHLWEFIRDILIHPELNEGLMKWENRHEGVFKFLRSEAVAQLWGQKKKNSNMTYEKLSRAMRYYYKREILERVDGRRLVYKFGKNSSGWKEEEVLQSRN
# Procedure, shortened: as §1
# [18] = target: CRX (Homo sapiens, UniProt O43186 1-299); settings: protein: recombinant; tags: N-terminal GST; dsDNA, one strand shown
# Procedure, shortened: as §1
# [19] = target: ETV1 (Homo sapiens, UniProt P50549 1-477); settings: protein: recombinant; tags: N-terminal GST; dsDNA, one strand shown
# Procedure, shortened: as §1
# ETV5, sequence (P41161 whole entry): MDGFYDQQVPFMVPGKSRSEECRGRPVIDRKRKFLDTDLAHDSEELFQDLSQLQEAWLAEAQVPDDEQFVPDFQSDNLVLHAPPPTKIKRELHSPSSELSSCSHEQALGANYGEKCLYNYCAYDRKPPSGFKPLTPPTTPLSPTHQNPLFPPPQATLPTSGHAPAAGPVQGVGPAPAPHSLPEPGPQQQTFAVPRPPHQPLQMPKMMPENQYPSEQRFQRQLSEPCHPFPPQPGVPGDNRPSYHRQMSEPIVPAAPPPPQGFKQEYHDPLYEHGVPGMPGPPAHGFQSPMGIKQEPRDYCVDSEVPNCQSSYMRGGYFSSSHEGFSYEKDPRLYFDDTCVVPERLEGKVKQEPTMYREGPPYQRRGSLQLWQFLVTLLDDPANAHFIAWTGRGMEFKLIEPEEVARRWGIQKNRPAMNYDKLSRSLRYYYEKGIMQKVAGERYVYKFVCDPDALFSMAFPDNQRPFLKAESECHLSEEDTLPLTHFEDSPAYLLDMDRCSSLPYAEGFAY
# SPIB, sequence (Q01892 whole entry): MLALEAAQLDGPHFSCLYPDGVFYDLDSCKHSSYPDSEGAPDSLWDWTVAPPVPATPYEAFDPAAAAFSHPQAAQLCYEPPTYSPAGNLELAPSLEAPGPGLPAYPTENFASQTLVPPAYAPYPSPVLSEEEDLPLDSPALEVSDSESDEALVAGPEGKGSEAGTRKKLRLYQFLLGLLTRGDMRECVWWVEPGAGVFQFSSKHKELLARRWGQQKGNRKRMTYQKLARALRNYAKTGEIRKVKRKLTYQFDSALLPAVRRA
# HSF1, sequence (Q00613 whole entry): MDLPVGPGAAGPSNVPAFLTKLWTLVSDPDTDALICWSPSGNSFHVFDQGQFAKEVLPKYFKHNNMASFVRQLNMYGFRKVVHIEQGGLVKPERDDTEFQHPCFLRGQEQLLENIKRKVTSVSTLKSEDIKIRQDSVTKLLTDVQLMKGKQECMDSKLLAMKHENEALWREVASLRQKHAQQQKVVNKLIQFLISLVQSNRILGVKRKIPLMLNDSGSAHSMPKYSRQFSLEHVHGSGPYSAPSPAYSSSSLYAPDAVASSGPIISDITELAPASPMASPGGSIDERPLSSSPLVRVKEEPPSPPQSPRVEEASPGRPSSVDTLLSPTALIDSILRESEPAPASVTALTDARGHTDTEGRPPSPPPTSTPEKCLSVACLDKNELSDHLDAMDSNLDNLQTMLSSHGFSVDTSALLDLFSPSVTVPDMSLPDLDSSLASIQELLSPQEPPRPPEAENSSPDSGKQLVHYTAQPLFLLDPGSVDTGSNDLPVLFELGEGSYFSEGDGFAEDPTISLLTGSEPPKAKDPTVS
# CRX, sequence (O43186 whole entry): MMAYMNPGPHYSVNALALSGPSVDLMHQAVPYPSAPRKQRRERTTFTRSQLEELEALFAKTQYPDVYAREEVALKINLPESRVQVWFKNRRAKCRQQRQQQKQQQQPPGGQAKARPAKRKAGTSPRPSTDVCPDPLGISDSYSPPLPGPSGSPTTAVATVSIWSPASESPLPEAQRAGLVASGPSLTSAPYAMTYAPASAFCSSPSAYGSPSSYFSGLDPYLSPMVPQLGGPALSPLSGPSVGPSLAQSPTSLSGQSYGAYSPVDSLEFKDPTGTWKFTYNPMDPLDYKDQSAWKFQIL
# ETV1, sequence (P50549 whole entry): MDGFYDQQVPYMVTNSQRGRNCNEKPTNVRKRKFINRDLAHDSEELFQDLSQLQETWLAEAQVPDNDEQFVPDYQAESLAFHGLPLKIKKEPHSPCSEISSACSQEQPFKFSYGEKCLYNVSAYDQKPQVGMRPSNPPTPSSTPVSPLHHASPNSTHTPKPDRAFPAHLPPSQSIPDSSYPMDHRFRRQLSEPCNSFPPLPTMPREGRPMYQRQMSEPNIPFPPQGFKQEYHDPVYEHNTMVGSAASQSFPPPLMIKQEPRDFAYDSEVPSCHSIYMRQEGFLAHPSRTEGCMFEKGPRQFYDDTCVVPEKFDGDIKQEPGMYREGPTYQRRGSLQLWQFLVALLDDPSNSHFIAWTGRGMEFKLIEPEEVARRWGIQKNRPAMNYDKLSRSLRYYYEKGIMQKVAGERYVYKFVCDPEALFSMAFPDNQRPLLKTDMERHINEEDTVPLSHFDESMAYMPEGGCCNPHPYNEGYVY
# ELF1, sequence (P32519 whole entry): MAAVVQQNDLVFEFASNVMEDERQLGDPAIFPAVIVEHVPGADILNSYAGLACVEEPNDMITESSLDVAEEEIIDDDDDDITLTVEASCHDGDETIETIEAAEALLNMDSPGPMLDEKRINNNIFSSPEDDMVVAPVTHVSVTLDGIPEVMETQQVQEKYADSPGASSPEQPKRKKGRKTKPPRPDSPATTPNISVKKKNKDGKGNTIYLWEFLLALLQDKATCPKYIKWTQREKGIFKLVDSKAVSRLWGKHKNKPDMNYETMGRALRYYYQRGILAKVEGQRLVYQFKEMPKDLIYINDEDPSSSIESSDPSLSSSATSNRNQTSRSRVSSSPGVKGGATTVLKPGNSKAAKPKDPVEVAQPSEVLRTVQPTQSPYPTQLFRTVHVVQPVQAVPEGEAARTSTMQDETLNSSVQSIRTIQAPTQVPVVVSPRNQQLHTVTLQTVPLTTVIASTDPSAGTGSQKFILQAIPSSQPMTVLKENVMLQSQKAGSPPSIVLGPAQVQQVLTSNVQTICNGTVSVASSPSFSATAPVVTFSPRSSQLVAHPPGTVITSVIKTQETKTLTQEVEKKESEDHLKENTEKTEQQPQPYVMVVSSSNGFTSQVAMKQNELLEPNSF
# ELF4, sequence (Q99607 whole entry): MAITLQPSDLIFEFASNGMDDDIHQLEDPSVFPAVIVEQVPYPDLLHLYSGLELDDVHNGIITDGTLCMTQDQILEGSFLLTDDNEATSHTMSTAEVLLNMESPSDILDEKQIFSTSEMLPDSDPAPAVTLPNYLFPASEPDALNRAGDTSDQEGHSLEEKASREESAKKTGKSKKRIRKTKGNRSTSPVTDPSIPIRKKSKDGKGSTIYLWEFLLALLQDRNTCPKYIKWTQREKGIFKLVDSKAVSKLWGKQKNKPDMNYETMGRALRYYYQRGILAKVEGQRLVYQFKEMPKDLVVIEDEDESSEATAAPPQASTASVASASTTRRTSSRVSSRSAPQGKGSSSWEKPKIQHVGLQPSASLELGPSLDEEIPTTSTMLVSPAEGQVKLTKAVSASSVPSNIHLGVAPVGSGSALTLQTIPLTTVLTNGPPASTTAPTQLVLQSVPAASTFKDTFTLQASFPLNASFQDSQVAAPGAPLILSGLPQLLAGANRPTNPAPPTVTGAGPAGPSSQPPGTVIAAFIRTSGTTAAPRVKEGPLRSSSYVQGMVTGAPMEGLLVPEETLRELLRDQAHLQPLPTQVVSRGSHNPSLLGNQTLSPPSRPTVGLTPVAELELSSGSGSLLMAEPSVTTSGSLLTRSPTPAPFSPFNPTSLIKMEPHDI
sequence,measurement,setting,value
AATCTC,binding signal,[1],"1.26 fold enrichment (6-mer frequency, TF over GST control)"
same,binding signal,[2],"1.21 fold enrichment (6-mer frequency, TF over GST control)"
same,binding signal,[3],"1.28 fold enrichment (6-mer frequency, TF over GST control)"
same,binding signal,[4],"1.19 fold enrichment (6-mer frequency, TF over GST control)"
same,binding signal,[5],"1.16 fold enrichment (6-mer frequency, TF over GST control)"
same,binding signal,[6],"1.27 fold enrichment (6-mer frequency, TF over GST control)"
same,binding signal,[7],"1.16 fold enrichment (6-mer frequency, TF over GST control)"
same,binding signal,[8],"1.2 fold enrichment (6-mer frequency, TF over GST control)"
same,binding signal,[9],"1.15 fold enrichment (6-mer frequency, TF over GST control)"
same,binding signal,[10],"1.23 fold enrichment (6-mer frequency, TF over GST control)"
same,binding signal,[11],"1.37 fold enrichment (6-mer frequency, TF over GST control)"
same,binding signal,[12],"2.13 fold enrichment (6-mer frequency, TF over GST control)"
same,binding signal,[13],"1.13 fold enrichment (6-mer frequency, TF over GST control)"
same,binding signal,[14],"1.25 fold enrichment (6-mer frequency, TF over GST control)"
same,binding signal,[15],"1.22 fold enrichment (6-mer frequency, TF over GST control)"
same,binding signal,[16],"1.26 fold enrichment (6-mer frequency, TF over GST control)"
same,binding signal,[17],"1.27 fold enrichment (6-mer frequency, TF over GST control)"
same,binding signal,[18],"2.5 fold enrichment (6-mer frequency, TF over GST control)"
same,binding signal,[19],"1.34 fold enrichment (6-mer frequency, TF over GST control)"
